A selection: hits, their analogues and other compounds. The true share with any hit is near 3.2%.
HDAC3 inh – blocks human histone deacetylase 3 | inhibition, % at 8.3 µM | actives 0.15% (n = 320,000) | recombinant HDAC3, fluorogenic peptide/trypsin coupled, fluorescence; in the data active = inhibition above about 26%, passing the limit was not always enough
CHT block – inhibits the human high affinity choline transporter. Q9GZV3. B-score at 10 µM. actives 0.86% (n = 310,000). AID 488975. CHT-expressing cells, membrane potential dye, choline response; stronger effect = lower value;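 active = B-score over 3 SD under the library average, and starting fluorescence ratio not unusually high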;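 note: choline stimulus applied at its EC90 after an EC20 pre-addition; B-score computed on integrated fluorescence ratio after choline addition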
ANO1 block – inhibitors of mouse TMEM16A calcium-activated chloride channel; Q8BHY3; HEK293 TMEM16A/YFP iodide influx fluorescence, ionomycin; normalized B-score (activity score, 25-100; higher = stronger inhibition) at 10 µM; actives 1.2% (n = 310,000);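 active = ratio plate-corrected score three or more library SD toward inhibition, starting fluorescence score within five deviations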;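 note: score derived from kinetic fluorescence span divided by baseline fluorescence per well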
CHT PAM – allosterically activates the human high affinity choline transporter; actives 0.49% (n = 310,000); B-score at 10 µM; CHT-expressing cells, membrane potential dye, choline EC20; stronger effect = higher value; LV-AA mutant CHT in HEK293 cells; Q9GZV3;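 active = initial fluorescence not abnormally high and integrated response B-score, plate-corrected, over 3 SD above library mean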
PHOSPHO1 block – inhibitors of human PHOSPHO1 phosphatase; Q8TCT1; recombinant PHOSPHO1, absorbance phosphatase assay; inhibition, % at 13.3 µM; actives 1.1% (n = 290,000); AID 1565; in the data active = inhibition above about 60%
Target sequence (Q8TCT1 whole entry, looked up): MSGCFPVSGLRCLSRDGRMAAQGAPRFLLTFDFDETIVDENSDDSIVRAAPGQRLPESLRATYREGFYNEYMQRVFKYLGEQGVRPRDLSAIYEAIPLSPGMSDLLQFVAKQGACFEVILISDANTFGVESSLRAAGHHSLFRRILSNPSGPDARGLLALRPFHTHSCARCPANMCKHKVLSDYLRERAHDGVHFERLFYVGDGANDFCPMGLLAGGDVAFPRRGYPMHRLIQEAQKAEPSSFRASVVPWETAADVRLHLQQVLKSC
TMEM16A act – activates or potentiates the mouse TMEM16A chloride channel; Q8BHY3; HEK293 TMEM16A/YFP-H148Q/I152L, iodide quench fluorescence; stronger effect = lower value; B-score at 10 µM; actives 0.3% (n = 340,000);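 active = fluorescence-ratio B-score plate-corrected deviation score at least 3 library SD below zero, with starting fluorescence score within 5 deviations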;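 note: channel opened by trigger with iodide after compound preincubation; score built on the fluorescence ratio of max minus min over baseline; more negative score means more quench and so TMEM16A activation or potentiation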
The depositor's hits bear a star.

Results for CN(CC(=O)Nc1cccc(F)c1)C(=O)c1ccc(C2SCCS2)cc1 ?
HDAC3 inh: 59*; CHT block: inactive; ANO1 block: inactive; CHT PAM: inactive; TMEM16A act: inactive

Results for CCOC(=O)C1CCN(S(=O)(=O)c2ccc3c(c2)CC(C)N3C(=O)C2CCC2)CC1 (stereo not drawn) ?
HDAC3 inh: 6; CHT block: inactive; ANO1 block: 25*; CHT PAM: inactive; PHOSPHO1 block: 43; TMEM16A act: inactive

What do the screens show for `CCN(CC)c1ccc(C(=C2C=CC(=[N+](CC)CC)C=C2)c2ccccc2)cc1`?
TMEM16A act: -12*

How did CCN(CC)N=Nc1[nH]nc2nc(C)cc(C)c12 do in these assays?
HDAC3 inh: 1; CHT block: inactive; ANO1 block: inactive; CHT PAM: inactive; PHOSPHO1 block: 69*; TMEM16A act: inactive

What do the screens show for `CCCNC(=O)[C@@H]1CCCN1C(=O)C1CCN(S(=O)(=O)c2ccc(C)cc2)CC1`?
HDAC3 inh: 4; CHT block: inactive; ANO1 block: inactive; CHT PAM: inactive; PHOSPHO1 block: 38; TMEM16A act: inactive

What do the screens show for `COc1ccccc1N1CCN(C(=O)N2CCOCC2)CC1`?
HDAC3 inh: 4; CHT block: inactive; ANO1 block: inactive; CHT PAM: inactive; PHOSPHO1 block: 7; TMEM16A act: inactive

Results for Cc1ccccc1CN(C)CC(=O)Nc1ccccc1-c1ccccc1 ?
HDAC3 inh: -10; CHT block: inactive; ANO1 block: inactive; CHT PAM: inactive; PHOSPHO1 block: -6; TMEM16A act: inactive

Results for O=C(N/C(=C/c1cccs1)C(=O)N1CCOCC1)c1cccs1 ?
HDAC3 inh: 7; CHT block: inactive; ANO1 block: inactive; CHT PAM: inactive; PHOSPHO1 block: 60*; TMEM16A act: inactive

What do the screens show for `COc1ccc(/C=C/C(=O)NC(C)CCc2ccccc2)cc1OC` (stereo not drawn)?
HDAC3 inh: -2; CHT block: inactive; ANO1 block: inactive; CHT PAM: inactive; PHOSPHO1 block: -22; TMEM16A act: inactive

Results for Brc1ccc(-c2noc(COc3ccc4c(c3)CCC4)n2)o1 ?
HDAC3 inh: 7; CHT block: inactive; ANO1 block: inactive; CHT PAM: inactive; PHOSPHO1 block: -6; TMEM16A act: inactive

Results for CCCCC(=O)NNC(=S)NC(=O)c1cccc([N+](=O)[O-])c1 ?
HDAC3 inh: 2; CHT block: inactive; ANO1 block: inactive; CHT PAM: inactive; PHOSPHO1 block: 94*; TMEM16A act: inactive

Results for O=C(Nc1ccc(Br)cc1)C1CC(c2c(F)cccc2Cl)=NO1 (stereo not drawn) ?
HDAC3 inh: -5; CHT block: inactive; ANO1 block: 25*; CHT PAM: inactive; PHOSPHO1 block: 14; TMEM16A act: inactive

Results for Cc1cc(Cl)ccc1OC(C)C(=O)Nc1ccccc1N1CCOCC1 (stereo not drawn) ?
HDAC3 inh: -16; CHT block: inactive; ANO1 block: 100*; CHT PAM: inactive; PHOSPHO1 block: 7; TMEM16A act: -20*

What do the screens show for `CCn1c(-c2ccc(C)cc2)n[nH]c1=S`?
HDAC3 inh: inconclusive; CHT block: inactive; ANO1 block: inactive; CHT PAM: inactive; PHOSPHO1 block: 100*; TMEM16A act: inactive

Results for O=C(O)c1cccc(-c2ccc(/C=c3/sc4nc5ccccc5n4c3=O)o2)c1 ?
HDAC3 inh: 3; CHT block: inactive; ANO1 block: inactive; CHT PAM: inactive; PHOSPHO1 block: 85*; TMEM16A act: inactive

What do the screens show for `CC(NC(=O)Cc1ccc(-c2ccccc2)cc1)c1ccccc1` (stereo not drawn)?
HDAC3 inh: 4; CHT block: inactive; ANO1 block: inactive; CHT PAM: inactive; PHOSPHO1 block: -31; TMEM16A act: -18*

How did CCN(CC(=O)Nc1ccccc1C(F)(F)F)C(=O)CN1C(=O)NC(C)(c2ccc3ccccc3c2)C1=O (stereo not drawn) do in these assays?
TMEM16A act: inactive

How did O=C(Nc1ccnn1C1CCN(C/C=C/c2ccccc2)CC1)c1ccccc1Cl do in these assays?
HDAC3 inh: 2; CHT block: inactive; ANO1 block: inactive; CHT PAM: inactive; PHOSPHO1 block: 42; TMEM16A act: inactive

Results for C=Cc1cccc(NC(=O)c2ccc(NC(=O)c3ccco3)cc2)c1 ?
HDAC3 inh: 9; CHT block: inactive; ANO1 block: inactive; CHT PAM: inactive; PHOSPHO1 block: 36; TMEM16A act: inactive

How did CCOc1ccc(S(=O)(=O)NN)cc1 do in these assays?
HDAC3 inh: 1; CHT block: inactive; ANO1 block: inactive; CHT PAM: inactive; PHOSPHO1 block: 92*; TMEM16A act: inactive

Results for OCCCNC(=S)Nc1ccc2nc(-c3ccccn3)c(-c3ccccn3)nc2c1 ?
CHT block: inactive; ANO1 block: inactive; CHT PAM: inactive; PHOSPHO1 block: -67; TMEM16A act: inactive

How did COc1ccc(NC(=O)C2CCN(c3ncnc4c3nc3n4CCCCC3)CC2)c(OC)c1 do in these assays?
HDAC3 inh: -3; CHT block: inactive; ANO1 block: inactive; CHT PAM: inactive; PHOSPHO1 block: 26; TMEM16A act: inactive

Results for COc1ccc(-n2c(SCC(=O)N3CCN(c4ccccc4)CC3)nc3c(c2=O)SCC3)cc1 ?
HDAC3 inh: 3; CHT block: inactive; ANO1 block: inactive; CHT PAM: inactive; PHOSPHO1 block: 34; TMEM16A act: inactive

How did Cn1c(=O)c2c(nc(CN3CCN(c4ccc(F)cc4)CC3)n2Cc2ccccc2F)n(C)c1=O do in these assays?
HDAC3 inh: -3; CHT block: inactive; ANO1 block: inactive; CHT PAM: inactive; PHOSPHO1 block: 11; TMEM16A act: inactive

How did O=C(N/N=C/c1c[nH]c2ccccc12)C1CC1(c1ccccc1)c1ccccc1 (stereo not drawn) do in these assays?
HDAC3 inh: 24; CHT block: inactive; ANO1 block: inactive; CHT PAM: inactive; PHOSPHO1 block: -29; TMEM16A act: inactive

Results for COc1ccc(C(=O)c2sc3nc(-c4ccccc4)ccc3c2N)cc1OC ?
HDAC3 inh: -8; CHT block: inactive; ANO1 block: inactive; CHT PAM: inactive; PHOSPHO1 block: 88*; TMEM16A act: inactive

How did CCOC(=O)C1(CC2CCCCO2)CCN(C(=O)Nc2ccc(C)c(C)c2)CC1 (stereo not drawn) do in these assays?
HDAC3 inh: 4; CHT block: inactive; ANO1 block: inactive; CHT PAM: inactive; PHOSPHO1 block: 50; TMEM16A act: inactive

What do the screens show for `CCCCC1=CC2=CC(=O)C(C)(OC(=O)CC)C(=O)C2=CN1C(CO)CO` (stereo not drawn)?
HDAC3 inh: -2; CHT block: inactive; ANO1 block: inactive; CHT PAM: inactive; PHOSPHO1 block: -4; TMEM16A act: -5.8*

Compound activity (PubChem)
